Reference: PubChem BioAssay
Active and inactive are the calls of the source. Unless noted, how the calls were made is not given here.

How the values were obtained:
[1] = anti-His antibody binders, primary screen, artefact control for SMM control protein annotation, biochemical, small-molecule microarray, 635 nm fluorescence (AID 1128); conditions: anti-His Alexa647 antibody binding, higher = more signal;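 further: score merges feature fluorescence with signal-to-noise for each printed compound spot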
[2] = tested on: Human papillomavirus type 1a E7 protein (residues 1-88); experiment: HPV1a E7 small-molecule binders, primary screen, biochemical, small-molecule microarray, residues 1-88, 635 nm (AID 1129); conditions: small-molecule microarray binding, fluorescence 635 nm; higher = more signal
[3] = target: Focal adhesion kinase 1 (Homo sapiens) (UniProt Q05397); experiment: small-molecule microarray binders of FAK, primary screen, biochemical, 635/667 nm fluorescence, BSA, DTT (AID 1130); conditions: PTK2 binding, 635 nm fluorescence, higher = more signal;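 further: composite of spot emission at 667 nm and signal to noise over triplicate slides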
[4] = tested on: Fibrinogen (Alexa647-labelled); experiment: fibrinogen binders on compound microarrays, profiling panel, artefact control for SMM control-protein annotation, biochemical, small-molecule microarray, 635/667 nm fluorescence (AID 1131); conditions: fibrinogen-A647 binding fluorescence, higher = more signal;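 further: z-score merges 667 nm fluorescence with per-spot signal-to-noise over triplicate slides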
[5] = target: Follistatin (Homo sapiens) (UniProt P19883); experiment: follistatin binders on small-molecule microarrays, primary screen, biochemical, small-molecule microarray, 635/667 nm fluorescence (AID 1132); conditions: FST binding, 635 nm fluorescence, higher = more signal
[6] = target: Fibroblast growth factor 2 (Homo sapiens) (UniProt P09038); experiment: FGF2 binders on small-molecule microarrays, primary screen, biochemical, small-molecule microarray, 635/667 nm fluorescence (AID 1133); conditions: small-molecule microarray binding, FGF2, fluorescence 635/667; higher = more signal
[7] = mitochondrial membrane potential change in A549 cells, profiling panel, cell-based, JC-1 fluorescence, basal, 24 h, 100 nL (AID 1138); conditions: higher = more signal;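 further: A549 lung adenocarcinoma cells under basal conditions with no added stimulus; test concentration not given here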
Lefty1 = Lefty1 binders on small-molecule microarrays, primary screen, biochemical, small-molecule microarray, 635/667 nm fluorescence (AID 1139); conditions: small-molecule microarray binding, fluorescence 635/667; higher = more signal
[8] = tested on: wheat germ agglutinin (Triticum aestivum), Alexa647-labelled; experiment: wheat germ agglutinin binders on compound microarrays, profiling panel, artefact control for SMM control-protein annotation, biochemical, small-molecule microarray, 635/667 nm fluorescence (AID 1140); conditions: WGA-A647 binding, 635 nm fluorescence, higher = more signal;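 further: score merges 667 nm feature emission with signal to noise over triplicate slides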
[9] = target: Luciferin 4-monooxygenase (Photinus pyralis) (UniProt P08659); experiment: firefly luciferase enzyme inhibitors, primary screen, biochemical, luminescence, purified enzyme, 2006 set (AID 1141); conditions: SteadyGlo luminescence, 30 min, higher = more signal, called active from +8 up or from −8 down;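 further: cell-free assay with purified firefly luciferase at 100 ng per well in PBS; test concentration not given here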
[10] = tested on: Wnt5a (protein binding on small-molecule microarray); experiment: Wnt5a binders on small-molecule microarray, primary screen, biophysical, 635/667 nm fluorescence (AID 1142); conditions: 635 nm fluorescence, higher = more signal;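 further: fluorescence read at 667 nm with signal to noise per printed feature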
[11] = cell viability in Huh7 cells, primary screen, cytotoxicity control for HCV replication inhibitor project, CellTiter-Glo luminescence, basal, 48 h (AID 1143); conditions: Huh7 HCV replicon, higher = more signal, called active from +8 up or from −8 down;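 further: Huh7 hepatoma cells carrying a hepatitis C replication reporter with no stimulus; test concentration not given here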
[12] = P. aeruginosa biofilm formation inhibitors, primary screen, PAO1 strain, BacTiter-Glo luminescence, LB-PBS (AID 1144); conditions: 12 h, higher = more signal
[13] = CREB reporter modulators without forskolin, primary screen, cell-based, PC12, CRE-LacZ reporter, unstimulated (AID 1145); conditions: no forskolin, luminescence, 4.5 h, higher = more signal, called active from +8 up or from −8 down
[14] = CREB reporter modulators under forskolin, primary screen, cell-based, PC12, CRE-LacZ reporter, forskolin-stimulated (AID 1146); conditions: luminescence, 4.5 h, higher = more signal, called active from +8 up or from −8 down;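 further: PC12 cells with 6xCRE LacZ reporter stimulated by forskolin 10 µM; beta-galactosidase reporter signal reflecting CREB driven transcription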
[15] = target: Streptavidin (Streptomyces avidinii) (UniProt P22629); experiment: streptavidin binders on small-molecule microarray, primary screen, artefact control for SMM compound annotation, biophysical, 635/667 nm fluorescence (AID 1147); conditions: streptavidin binding, higher = more signal;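 further: signal reflects streptavidin binding to arrayed compounds as a control protein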
[16] = small-molecule binders of probe aInhba, primary screen, biochemical, small-molecule microarray, 635/667 nm fluorescence (AID 1148); conditions: higher = more signal;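 further: score merges 667nm spot fluorescence with signal-to-noise for antibody binding to printed compounds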
Torsin-1A (Homo sapiens) [17] = target: Torsin-1A (Homo sapiens) (UniProt O14656); experiment: torsin A binders from cell lysate, primary screen, small-molecule microarray, wild-type, 635/667 nm (AID 1149); conditions: COS7 hTOR1A-WT lysate, 635 nm fluorescence, higher = more signal
Torsin-1A (Homo sapiens) [18] = target: Torsin-1A (Homo sapiens) (UniProt O14656); experiment: small-molecule binders of mutant TOR1A in lysate, primary screen, cell lysate, small-molecule microarray, COS7 lysate, 635/667 nm fluorescence (AID 1150); conditions: COS7 hTOR1A mutant lysate, 635 nm fluorescence, higher = more signal;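 further: score pools 667 nm emission and signal to noise measuring lysate protein binding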
[19] = tested on: Sonic hedgehog protein (Shh); experiment: small-molecule binders of Shh protein, primary screen, biochemical, small-molecule microarray, 635/667 nm fluorescence (AID 1151); conditions: small-molecule microarray binding, 635 nm fluorescence; higher = more signal;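 further: Shh protein binding to compounds spotted on small-molecule microarray slides; score combines spot fluorescence intensity with signal-to-noise across triplicate slides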

Fibroblast growth factor 2 (Homo sapiens), sequence (P09038 whole entry, looked up): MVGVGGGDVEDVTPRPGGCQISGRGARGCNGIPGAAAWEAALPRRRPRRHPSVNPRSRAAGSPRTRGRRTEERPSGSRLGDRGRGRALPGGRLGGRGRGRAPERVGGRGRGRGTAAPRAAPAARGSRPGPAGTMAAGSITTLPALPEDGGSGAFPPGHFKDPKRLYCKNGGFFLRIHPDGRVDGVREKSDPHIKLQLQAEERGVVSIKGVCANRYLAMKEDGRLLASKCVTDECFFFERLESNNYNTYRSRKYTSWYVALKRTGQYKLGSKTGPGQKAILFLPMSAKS
Torsin-1A (Homo sapiens), sequence (O14656 whole entry, looked up): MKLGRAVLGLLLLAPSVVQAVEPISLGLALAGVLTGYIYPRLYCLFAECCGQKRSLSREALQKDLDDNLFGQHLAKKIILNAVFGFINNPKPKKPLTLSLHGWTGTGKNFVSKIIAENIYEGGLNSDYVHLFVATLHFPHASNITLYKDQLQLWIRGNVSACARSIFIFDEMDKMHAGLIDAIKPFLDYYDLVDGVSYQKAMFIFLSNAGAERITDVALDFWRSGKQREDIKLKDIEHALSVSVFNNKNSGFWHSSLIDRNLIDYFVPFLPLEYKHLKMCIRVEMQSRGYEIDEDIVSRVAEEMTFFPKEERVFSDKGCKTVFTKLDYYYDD
Focal adhesion kinase 1 (Homo sapiens), sequence (Q05397 whole entry, looked up): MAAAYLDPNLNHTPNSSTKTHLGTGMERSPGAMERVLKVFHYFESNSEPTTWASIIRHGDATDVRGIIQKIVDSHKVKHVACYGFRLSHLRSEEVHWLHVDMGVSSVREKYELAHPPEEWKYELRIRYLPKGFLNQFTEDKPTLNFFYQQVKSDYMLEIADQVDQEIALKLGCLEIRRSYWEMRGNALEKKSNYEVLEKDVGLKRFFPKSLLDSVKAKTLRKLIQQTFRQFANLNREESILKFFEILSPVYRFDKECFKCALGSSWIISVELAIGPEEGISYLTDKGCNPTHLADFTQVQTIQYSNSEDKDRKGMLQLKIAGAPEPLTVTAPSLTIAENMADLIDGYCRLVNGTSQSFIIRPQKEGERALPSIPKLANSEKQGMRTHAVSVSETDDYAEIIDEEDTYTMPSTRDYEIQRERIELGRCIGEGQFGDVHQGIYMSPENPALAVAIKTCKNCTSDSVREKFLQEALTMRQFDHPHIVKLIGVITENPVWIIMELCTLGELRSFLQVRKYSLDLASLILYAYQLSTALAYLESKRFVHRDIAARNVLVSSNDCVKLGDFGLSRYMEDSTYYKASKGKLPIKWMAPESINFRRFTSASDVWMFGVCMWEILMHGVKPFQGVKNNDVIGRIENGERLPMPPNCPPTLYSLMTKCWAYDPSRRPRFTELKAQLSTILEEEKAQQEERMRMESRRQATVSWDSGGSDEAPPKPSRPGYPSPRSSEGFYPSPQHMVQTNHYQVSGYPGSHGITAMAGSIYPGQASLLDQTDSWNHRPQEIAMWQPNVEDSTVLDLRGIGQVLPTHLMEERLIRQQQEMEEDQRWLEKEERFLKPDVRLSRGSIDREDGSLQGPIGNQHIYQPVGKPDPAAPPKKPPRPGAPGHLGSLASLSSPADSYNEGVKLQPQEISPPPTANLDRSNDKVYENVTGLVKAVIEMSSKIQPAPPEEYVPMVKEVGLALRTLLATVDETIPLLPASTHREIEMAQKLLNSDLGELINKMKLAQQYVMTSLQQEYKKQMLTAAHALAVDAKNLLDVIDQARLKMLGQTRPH
Streptavidin (Streptomyces avidinii), sequence (P22629 whole entry, looked up): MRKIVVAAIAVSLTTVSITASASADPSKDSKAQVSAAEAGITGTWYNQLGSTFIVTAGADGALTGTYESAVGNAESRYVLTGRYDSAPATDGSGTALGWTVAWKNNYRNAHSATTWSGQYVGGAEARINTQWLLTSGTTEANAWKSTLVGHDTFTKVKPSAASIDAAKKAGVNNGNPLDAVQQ
Luciferin 4-monooxygenase (Photinus pyralis), sequence (P08659 whole entry, looked up): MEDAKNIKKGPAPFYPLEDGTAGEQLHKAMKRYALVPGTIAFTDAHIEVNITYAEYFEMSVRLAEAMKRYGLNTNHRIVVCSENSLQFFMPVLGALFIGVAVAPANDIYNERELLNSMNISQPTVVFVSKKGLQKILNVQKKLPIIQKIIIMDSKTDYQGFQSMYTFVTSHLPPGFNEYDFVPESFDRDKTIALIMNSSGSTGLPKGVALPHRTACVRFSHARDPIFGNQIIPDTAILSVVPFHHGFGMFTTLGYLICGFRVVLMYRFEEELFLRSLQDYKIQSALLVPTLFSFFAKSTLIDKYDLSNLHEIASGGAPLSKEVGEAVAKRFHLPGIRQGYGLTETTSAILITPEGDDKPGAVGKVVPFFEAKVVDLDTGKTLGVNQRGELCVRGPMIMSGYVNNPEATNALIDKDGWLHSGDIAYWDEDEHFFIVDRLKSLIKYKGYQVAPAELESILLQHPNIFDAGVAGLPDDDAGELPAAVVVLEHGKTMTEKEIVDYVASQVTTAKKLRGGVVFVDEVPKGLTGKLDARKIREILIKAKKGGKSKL
Follistatin (Homo sapiens), sequence (P19883 whole entry, looked up): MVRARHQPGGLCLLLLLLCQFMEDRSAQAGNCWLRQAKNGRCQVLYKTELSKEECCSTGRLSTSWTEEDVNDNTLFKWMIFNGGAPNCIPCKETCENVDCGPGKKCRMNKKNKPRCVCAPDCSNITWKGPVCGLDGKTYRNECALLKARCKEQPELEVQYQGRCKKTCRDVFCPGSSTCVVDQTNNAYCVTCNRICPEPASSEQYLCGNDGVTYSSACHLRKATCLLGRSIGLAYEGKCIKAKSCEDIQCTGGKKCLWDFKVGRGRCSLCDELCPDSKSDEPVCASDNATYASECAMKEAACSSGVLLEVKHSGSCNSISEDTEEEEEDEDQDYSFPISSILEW

SMILES	composite z-score [1]	composite z-score [2]	composite z-score [3]	composite z-score [4]	composite z-score [5]	composite z-score [6]	z-score [7]	composite z-score (Lefty1)	composite z-score [8]	z-score [9]	composite z-score [10]	z-score [11]	z-score [12]	z-score [13]	z-score [14]	composite z-score [15]	composite z-score [16]	composite z-score (Torsin-1A (Homo sapiens) [17])	composite z-score (Torsin-1A (Homo sapiens) [18])	composite z-score [19]
[N-]=[N+]=NCc1ccccc1[C@@H]1OC(c2ccc(OCCCO)cc2)=N[C@]1(CCS(=O)(=O)c1ccccc1)C(N)=O	3.49	1.27	1.21	0.973	1.44	1.83	-0.528	0.616	1.09	-2.98 (inactive)	1.2	-0.369 (inactive)	1.47 (inactive)	-0.128 (inactive)	-0.785 (inactive)	0.982	0.393	1.41	1.26	0.99
C=C(CCCC)/C(=C/C[C@@H](OC(C)=O)c1cccc(OCCO)c1)c1cnc2ccccc2c1	1.35	0.157	-0.0542	0.0837	1.4	1.18	0.908	1.37	0.978	-0.245 (inactive)	0.16	-0.82 (inactive)	-1.07 (inactive)	1.7 (inactive)	-0.307 (inactive)	0.0063	-0.154	1.17	0.762	2.05
O=C1C2C=CC(C(O)c3ccc4c(c3)OCO4)N(Nc3ccc([N+](=O)[O-])cc3)C2C(=O)N1c1ccccc1 (stereo not given)	1.29	0.978	-0.0123	0.293	0.225	-0.0036	-0.35	0.313	0.0897	0.382 (inactive)	-0.0509	-0.954 (inactive)	0.105 (inactive)	-0.116 (inactive)	-0.222 (inactive)	0.145	-0.0178	-0.0053	0.17	-0.199
O=C1[C@@]23C=C(Br)[C@H](C[C@@H]2COC3)[C@]12CO2	-2.07	-3.63	0.406	-2.79	-0.362	-0.829	-0.096	-0.921	-2.06	-0.0914 (inactive)	-0.139	-0.38 (inactive)	-0.00184 (inactive)	1.04 (inactive)	1.78 (inactive)	-1.08	-0.204	-0.672	-0.666	-0.0003
COc1ccc(C(=O)Nc2cccc(CN3C(=O)[C@]4(O[C@H](CCn5cc(CCO)nn5)[C@@H]([Si](C)(C)c5ccc(OC)cc5)[C@@H]4C)c4ccccc43)c2)cc1	-0.0471	1.09	0.258	0.757	1.29	0.188	-1.11	0.834	0.351	-0.1 (inactive)	0.224	-7.97 (inactive)	-0.0511 (inactive)	0.963 (inactive)	-1.52 (inactive)	0.38	-0.0963	0.188	0.359	1.21
C[N+](C)(C)CCCC[C@@H]1NC(=O)[C@@H]2C[C@H](C(=O)NCCCCCCNC(=O)CS)[C@H](c3ccc(O)cc3)N2C1=O	0.271	-0.982	-0.531	-0.33	0.0054	-0.117	-0.122	-0.237	-0.341	0.182 (inactive)	-0.387	-0.195 (inactive)	-0.421 (inactive)	0.0165 (inactive)	1.45 (inactive)	0.553	-0.0963	0.296	0.461	0.586
C=CCC(OC(C)=O)[C@@H]1[C@@H](N(Cc2cc3ccccc3o2)C(=O)Cc2ccc(OC)cc2)c2cc(OCCCO)ccc2N1C(=O)c1ccc2ccccc2c1 (stereo not given in full)	0.19	-0.491	0.115	-1.19	0.2	-0.568	-0.319	0.128	0.757	0.148 (inactive)	-0.252	-1.58 (inactive)	-0.352 (inactive)	1.41 (inactive)	0.368 (inactive)	-0.277	-0.0791	-0.748	-0.502	0.688
CCOC(=O)C[C@H]1[C@H](OC(=O)c2ccc(-c3ccccc3)cc2)[C@@H](NC(=O)c2ccccc2)c2cc(OCCCO)ccc2N1C(=O)Cc1ccc(OC)cc1	-0.913	-0.509	-0.355	-0.264	-0.434	0.1	1.45	-0.336	-0.126	-0.938 (inactive)	0.0137	0.0974 (inactive)	-0.962 (inactive)	0.0035 (inactive)	-0.701 (inactive)	-0.238	0.0001	-0.0369	-0.456	0.0151
COc1ccc([Si](C)(C)[C@@H]2[C@@H](CCO)O[C@]3(C(=O)N(Cc4cccc(N5CCOC5=O)c4)c4ccccc43)[C@H]2C)cc1	0.0657	0.981	-0.0325	0.9	1	0.568	-0.393	0.26	1.08	-0.335 (inactive)	0.183	-5.47 (inactive)	-0.631 (inactive)	8.62 (active)	-0.905 (inactive)	0.424	0.0569	0.531	0.226	0.529
C=CCN1Cc2ccccc2[C@@H]2OC(c3ccc(OCCCO)cc3)=N[C@]2(CCS(=O)(=O)c2ccccc2)C1=O	1.56	1.2	0.772	0.811	1.4	1.78	1.37	0.602	0.393	-2.38 (inactive)	1.02	-2.93 (inactive)	-0.491 (inactive)	2.65 (inactive)	-0.821 (inactive)	0.316	0.122	0.625	0.969	1.77
